Source: PubChem
HEK293 tox: Cytotoxic Profiling in HEK 293 Cell Line of Diverse Libraries Using Quantitative High-Throughput Screening; HEK 293 viability, ATP luminescence (CellTiter-Glo), 48-72 h; Potency, µM (top dose mostly 115 µM), inactives show at the highest dose activity change, negative = cytotoxicity, actives largely listed as inhibitors; 94,000 tested, 6.6% active; AID 1345083, 2018; note: nearly all actives have a fitted effect of over 60% in size
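250 HEK 293 cells/well; compound by pintool; incubated 48 or 72 hr at 37 degree Celsius; CellTiter-Glo added, 10 min RT, luminescence imaged.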
NPR1 antag: Natriuretic polypeptide receptor (hNpr1) antagonism - Primary qHTS; Atrial natriuretic peptide receptor 1 (Homo sapiens), P16066; HEK293 hNpr1 GloSensor cGMP, ANP-stimulated luminescence; Potency, µM (titrated, usually from 46.3 µM), for inactives: at the top dose activity change, negative = inhibition, usual class: inhibitors; 76,000 tested, 1.6% active; AID 1347048, 2019; calls by dose curve; note: nearly all actives have a fitted effect of over 60% in size
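HEK293 cells stably expressing human Npr1 and cGMP GloSensor pGS-40F, loaded 2 h with 2% GloSensor reagent, given compound 30 min at room temperature. Luminescence read before and 20 min after 0.1 nM hNppA.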
3T3 cytotox: Cytotoxic Profiling in NIH 3T3 Cell Line of Diverse Libraries Using Quantitative High-Throughput Screening; 94,000 tested, 4.3% active; Potency, µM (series often up to 96.7 µM), for inactives: at the top dose activity change, negative = cytotoxicity, hits mostly inhibitors; NIH 3T3 viability, CellTiter-Glo ATP luminescence, 48-72 h; note: nearly all actives have a fitted effect of over 55% in size
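Cells were seeded at 400 per well, treated with pin-transferred compound, and kept 48 or 72 hr at 37 °C before CellTiter-Glo addition and luminescence imaging of cellular ATP.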
FLuc inh: Firefly luciferase inhibition profiling of diverse chemical library using quantitative high-throughput screening. Luciferin 4-monooxygenase (Photinus pyralis), P08659. purified P. pyralis luciferase, luminescence, biochemical. Potency, µM (titrated, usually from 115 µM), usual class: inhibitors. 76,000 tested, 2.5% active. AID 1347043, 2019; note: nearly all actives have a fitted effect of over 65% in size
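Luminescence read by CCD imager after adding enzyme (10nM final) to wells holding compound, titrated in qHTS. Substrates 10uM each D-luciferin and ATP; buffer 50mM Tris acetate pH 7.5, 10mM Mg acetate, Tween-20, BSA.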
* marks the source's active call; other numbers are inactive results; ! = not active in a repeat; [ ] = remark or other dose. Most compounds without a hit are left out; they make up all but 11% or so of the library. Unless noted, calls come from the whole dose curve; as a rule, active = well fitted curve in the direction sought with a large enough effect; inconclusive = small, poorly fitted or top-dose-only effect, or another doubt; inactive = no such curve, though single readings can be large; an effect the other way counts as inactive or inconclusive. % is set by controls: 0 for no effect and ±100 for the full control effect; potency is the fitted concentration of half-maximal effect.

Screening O=c1cc(-c2cccnc2)oc2c(NCc3ccc(F)cc3)nccc12 returned HEK293 tox -58.3%[172 µM], NPR1 antag -5.4%[70.6 µM], 3T3 cytotox 50.1µM* and FLuc inh inactive.
For Cc1oc2ccn(Cc3ccc(F)cc3)c(=O)c2c1C(=O)NC1CCCCCC1 the results were HEK293 tox 35.5µM*, NPR1 antag -27.9%, 3T3 cytotox inconclusive and FLuc inh inactive.
CCS(=O)(=O)N1CCC2(CCC(=O)N(Cc3ccccc3)CC2)CC1 was read as HEK293 tox -15.0%, NPR1 antag -0.1%, 3T3 cytotox -8.2% and FLuc inh inactive.
Screening Cc1csc(NC(=O)c2cnc3c(c2)N([S+](=O)([O-])c2cccnc2)CCC3)n1 returned HEK293 tox -12.9%[172 µM], NPR1 antag 6.0%[70.6 µM], 3T3 cytotox 100µM* and FLuc inh inactive.
Screening O=[S+]1([O-])NCC2(CCCN(Cc3ccc(Cl)cc3)C2)Oc2ncccc21 (stereo not drawn) returned HEK293 tox 89.1µM* and 3T3 cytotox inconclusive.
Screening COc1ccc(-c2cc(-c3ccncc3)cn3cncc23)cc1 returned HEK293 tox inconclusive, NPR1 antag 3.6%[70.6 µM], 3T3 cytotox 35.5µM* and FLuc inh inactive.
CC(=O)Nc1ccc(-c2ccc(=O)n3c2[C@@H]2C[C@@H](CN(C(=O)COc4ccccc4)C2)C3)cc1 was read as HEK293 tox 39.8µM*, NPR1 antag 5.0%, 3T3 cytotox -3.5% and FLuc inh inactive.
Screening Cc1cccnc1CNC[C@H]1O[C@@H]2C[C@@H](CC(=O)N3CCOCC3)O[C@@H]2[C@@H]1O returned HEK293 tox 3.8%[172 µM], NPR1 antag 5.7%[70.6 µM], 3T3 cytotox 2.3%[174 µM] and FLuc inh inactive.
Screening O=C1[C@@H]2C[C@@H](CN2Cc2ccc(Cl)cc2)Oc2ccccc2N1Cc1ccccc1 returned HEK293 tox 63.1µM*, NPR1 antag inconclusive, 3T3 cytotox 31.6µM* and FLuc inh inactive.
`COc1ccc(C(=O)N2CCC3(CC2)N=C(c2ccc(C)cc2)NO3)cc1` gave HEK293 tox inconclusive, NPR1 antag -28.2%, 3T3 cytotox -6.8% and FLuc inh inconclusive.
Screening O=C(Nc1nccs1)[C@@H]1C[C@@H](c2ccc(F)cc2)N(Cc2ccccc2)C1 returned HEK293 tox 39.8µM*, NPR1 antag inconclusive, 3T3 cytotox inconclusive and FLuc inh inactive.
`O=C(NC1CCCC1)NC1CCN(c2ccc3nnc(C4CC4)n3n2)C1` (stereo not drawn) gave HEK293 tox -4.9% and 3T3 cytotox -15.3%.
For COc1cccc(-c2noc(NCc3cccc(Cl)c3)n2)c1OC the results were HEK293 tox 79.4µM*, NPR1 antag -5.1%, 3T3 cytotox inconclusive and FLuc inh inactive.
Screening Cc1cnc(-c2cccnc2)n1C1CCCN(C(=O)c2cnccn2)C1 (stereo not drawn) returned HEK293 tox 1.5% and 3T3 cytotox -19.9%.
COc1ccccc1-c1cccc(C(=O)N2CCC[C@H]2C(=O)NCC(F)F)c1 was read as HEK293 tox -23.6% and 3T3 cytotox -17.6%.
For CC(C)(C)CN1CCOC[C@H]1c1ncc(-c2cccc(Cl)c2)[nH]1 the results were HEK293 tox 100µM*, NPR1 antag -18.0%[70.6 µM], 3T3 cytotox 89.1µM* and FLuc inh inactive.
Cc1cc(Cn2cc3c4c(cccc42)[C@H](CC(C)C)N[C@H](C(=O)NC2CCC2)C3)no1 was read as HEK293 tox 79.4µM*, NPR1 antag 3.6%[70.6 µM], 3T3 cytotox inconclusive and FLuc inh inactive.
COc1ccc(-c2ccc(C(=O)N3CCN(C(=O)c4ccc(C)cc4)CC3)cc2)nn1 was read as HEK293 tox -25.0% and 3T3 cytotox -22.9%.
For COc1ccc(NC(=O)N[C@H]2CO[C@H]3[C@@H]2OC[C@H]3OC(=O)Nc2ccc(OC)cc2)cc1 the results were HEK293 tox -9.3%, NPR1 antag -2.2%, 3T3 cytotox inactive and FLuc inh inconclusive.
CC(C)C1=NOC2(CCN(Cc3ccccc3)C2)C1 (stereo not drawn) was read as HEK293 tox inactive and 3T3 cytotox 3.4%[138 µM].
For O=C(Nc1cc(C2CC2)nn1-c1ccccc1)c1ccc(Cl)cc1 the results were HEK293 tox -20.0% and 3T3 cytotox -26.4%.
